# Measured values from the supplement of paper PMC10646978.
# ± gives the standard deviation.
# Columns and labels:
# Details in all cases: modulator concentration 10 µM
# [1] = system: RAW-Dual (murine macrophage reporter line); test: NF-kB reporter (SEAP) activity fold change vs agonist alone; higher = enhanced NF-kB activity
# In short: (§1)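 RAW-Dual murine macrophage reporter cells were plated at 50 000 per well in 384-well plates, pin-transferred compound to 10 μM final, and pre-incubated for 1 hour at 37 °C before a PRR agonist was added and the cells incubated overnight. NF-κB activity was read from supernatant SEAP with QUANTI-Blue at 620 nm absorbance, and IRF activity from Lucia luciferase with QUANTI-Luc by luminescence. Each signal was expressed as fold change by dividing by the mean agonist-only control on the same plate. Two replicate plates were averaged, with errors obtained by propagation.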
# [2] = system: RAW-Dual (murine macrophage reporter line); test: IRF reporter (Lucia luciferase) activity fold change vs agonist alone; higher = enhanced IRF activity
# In short: as §1
# [3] = system: RAW-Dual (murine macrophage reporter line); test: viability score (confluency relative to resting cells, overnight) (fraction); higher = more viable, active = viable (0.7 or more)
# In short: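 Overnight exposure to 10 μM final compound was carried out on RAW-Dual macrophages in 384-well plates. IncuCyte software generated two confluency masks over all wells imaged with IncuCyte. The viability score gives confluency in relation to resting cells. A compound met the cutoff if each mask exceeded 70% of resting cells.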
# [4] = agonist: CpG ODN 1826 0.5 ug/mL
SMILES,"NF-kB reporter [1, 4]",NF-kB reporter ([1]; agonist: LPS 0.1 ug/mL),NF-kB reporter ([1]; agonist: MPLA […]),IRF reporter ([2]; agonist: 3'3'-cGAMP 10 ug/mL),IRF reporter ([2]; agonist: LPS 0.1 ug/mL),IRF reporter ([2]; agonist: MPLA […]),viability score [3]
COCCOC(=O)C1=C(C)NC(=O)NC1c1cc(OC)c(OC)c(OC)c1 (stereo unspecified),0.937 ± 0.064,1.02 ± 0.062,0.913 ± 0.069,0.956 ± 0.032,1.2 ± 0.15,1.08 ± 0.14,0.995 (active)
O=C(CS(=O)Cc1ccco1)NC/C=C\COc1cc(CN2CCCCC2)ccn1 (stereo unspecified),0.989 ± 0.16,1.02 ± 0.14,0.928 ± 0.052,0.897 ± 0.043,1.24 ± 0.3,1 ± 0.24,0.997 (active)
CC(C)=CCCC(C)=CC=NNC(=S)Nc1ccc(C)cc1,0.855 ± 0.049,1.12 ± 0.075,1.02 ± 0.065,0.256 ± 0.019,1.55 ± 0.19,1.5 ± 0.18,0.997 (active)
CS(=O)(=O)Nc1cccc(F)c1,1.12 ± 0.088,1.08 ± 0.074,1.03 ± 0.061,1 ± 0.17,1.07 ± 0.14,1.07 ± 0.22,1 (active)
CCCOc1ccc(C(=O)OCCN(CC)CC)cc1N.Cl,0.857 ± 0.14,1.03 ± 0.1,0.928 ± 0.077,1.01 ± 0.044,1.2 ± 0.19,1.44 ± 0.15,1 (active)
CC(C)(C)c1cc(CCC(=O)NN)cc(C(C)(C)C)c1O,0.8 ± 0.066,0.816 ± 0.06,0.926 ± 0.096,0.519 ± 0.022,1.15 ± 0.12,1.24 ± 0.2,1.02 (active)
COc1ccc2c3c([nH]c2c1)C(=O)CCC3,1.43 ± 0.11,0.785 ± 0.066,1.12 ± 0.11,0.732 ± 0.067,0.561 ± 0.12,0.464 ± 0.11,0.843 (active)
Cc1ccc(C2(c3ccc(C)cc3)CC2C(=O)Nc2cccnc2)cc1 (stereo unspecified),0.883 ± 0.061,0.985 ± 0.076,0.82 ± 0.023,1.02 ± 0.036,1.01 ± 0.062,0.91 ± 0.14,0.998 (active)
NC(=O)c1ncn(C2OC(CO)C(O)C2O)n1 (stereo unspecified),1.17 ± 0.089,1.16 ± 0.058,1.04 ± 0.03,1.02 ± 0.075,0.951 ± 0.11,0.922 ± 0.072,0.999 (active)
CCOc1ccccc1NC(=O)N1CCCC1CS(=O)(=O)c1ccccc1 (stereo unspecified),1.01 ± 0.062,1.15 ± 0.093,0.954 ± 0.046,1.09 ± 0.057,1.3 ± 0.087,1.14 ± 0.16,0.989 (active)
CC(C=CC1=C(C)CCCC1(C)C)=CC=CC(C)=CC(=O)O,1.29 ± 0.11,0.943 ± 0.078,1.01 ± 0.1,0.568 ± 0.031,1.1 ± 0.14,0.904 ± 0.19,0.986 (active)
Cn1cc(-c2cc(CNC(=O)c3cncc(F)c3)ccn2)cn1,1.12 ± 0.074,1.09 ± 0.1,0.964 ± 0.033,0.966 ± 0.039,0.973 ± 0.046,1.04 ± 0.2,0.995 (active)
CN(C)CCCN1c2ccccc2Sc2ccc(Cl)cc21.Cl,0.377 ± 0.029,0.997 ± 0.096,1.87 ± 0.041,1.07 ± 0.073,1.13 ± 0.1,1.37 ± 0.17,0.306 (inactive)
